Holding throughout (experiment): PBM; 200 nM protein, PBS
Settings in all cases: dsDNA, one strand shown

The target in assay [1] is T1, PAX4 (Homo sapiens, UniProt O43316 9-242, R200K).
T1 sequence: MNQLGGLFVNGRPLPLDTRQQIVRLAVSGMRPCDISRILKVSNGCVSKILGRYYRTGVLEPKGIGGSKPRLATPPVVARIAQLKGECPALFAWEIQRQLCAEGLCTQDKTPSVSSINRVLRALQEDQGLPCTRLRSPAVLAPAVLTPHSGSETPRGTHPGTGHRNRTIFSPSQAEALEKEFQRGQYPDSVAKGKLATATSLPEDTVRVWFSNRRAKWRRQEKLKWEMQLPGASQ

Assay [2] deals with T2, PAX4 (Homo sapiens, UniProt O43316 9-242).
T2 sequence: T1 sequence with K192R

In assay [3] the target is ALX3 (Homo sapiens, UniProt O95076 139-225, N203Q).
The target in assay [4] is HOXD13 (Homo sapiens, UniProt P35453 263-343, T313R).
In assay [5] the target is T3, PAX4 (Homo sapiens, UniProt O43316 9-242, R200Q).
T3 sequence: T1 sequence with K192Q

Assay [6] deals with HOXD13 (Homo sapiens, UniProt P35453 263-343).
The target of assay [7] is T4, PAX4 (Homo sapiens, UniProt O43316 9-242, F177V).
T4 sequence: T1 sequence with F169V, K192R

The target of assay [8] is T5, PAX4 (Homo sapiens, UniProt O43316 9-242, F177Y).
T5 sequence: T1 sequence with F169Y, K192R

In assay [9] the target is HOXD13 (Homo sapiens, UniProt P35453 263-343, T313A).
Another assay deals with HOXC9 (Homo sapiens, UniProt P31274 178-260, R222W).
In assay [10] the target is T6, PAX4 (Homo sapiens, UniProt O43316 9-242, R227W).
T6 sequence: T1 sequence with K192R, R219W

The target of assay [11] is ALX3 (Homo sapiens, UniProt O95076 139-225, N203S).
For assay [12], the target named is T7, NKX2-6 (Homo sapiens, UniProt A6NCS4 118-204).
T7 sequence: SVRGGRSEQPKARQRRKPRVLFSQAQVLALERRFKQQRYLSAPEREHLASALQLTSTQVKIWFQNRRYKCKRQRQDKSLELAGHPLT

Assay [13] addresses T8, NKX2-6 (Homo sapiens, UniProt A6NCS4 118-204, F151L).
T8 sequence: T7 sequence with F34L

In assay [14] the target is HOXA2 (Homo sapiens, UniProt O43364 129-215, R185T).
Assay [15] addresses HOXA2 (Homo sapiens, UniProt O43364 129-215, R185K).
Assay [16] addresses HOXA2 (Homo sapiens, UniProt O43364 129-215, Y150S).
Assay [17] addresses HOXA2 (Homo sapiens, UniProt O43364 129-215).

From paper PMC11006913 come the findings set out here.

Where a chain is given by its changes, count along the chain named.

HOXD13 (Homo sapiens, UniProt P35453 263-343), sequence (P35453 263-343): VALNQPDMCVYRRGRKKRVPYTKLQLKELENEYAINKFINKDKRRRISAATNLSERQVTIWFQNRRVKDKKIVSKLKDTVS
HOXA2 (Homo sapiens, UniProt O43364 129-215, R185K), sequence (O43364 129-215 R185K): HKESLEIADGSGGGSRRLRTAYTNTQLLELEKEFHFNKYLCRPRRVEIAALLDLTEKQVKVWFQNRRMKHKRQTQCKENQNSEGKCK
HOXC9, sequence (P31274 178-260 R222W): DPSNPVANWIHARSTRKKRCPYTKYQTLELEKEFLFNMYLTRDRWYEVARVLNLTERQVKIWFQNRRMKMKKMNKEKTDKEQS
ALX3 (Homo sapiens, UniProt O95076 139-225, N203S), sequence (O95076 139-225 N203S): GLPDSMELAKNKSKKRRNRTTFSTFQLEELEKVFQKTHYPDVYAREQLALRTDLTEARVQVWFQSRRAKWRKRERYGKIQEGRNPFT
HOXD13 (Homo sapiens, UniProt P35453 263-343, T313R), sequence (P35453 263-343 T313R): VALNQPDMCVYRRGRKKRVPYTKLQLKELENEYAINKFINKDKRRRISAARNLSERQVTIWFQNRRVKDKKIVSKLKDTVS
HOXD13 (Homo sapiens, UniProt P35453 263-343, T313A), sequence (P35453 263-343 T313A): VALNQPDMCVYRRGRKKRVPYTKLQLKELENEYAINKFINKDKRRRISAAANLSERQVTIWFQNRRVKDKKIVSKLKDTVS
HOXA2 (Homo sapiens, UniProt O43364 129-215), sequence (O43364 129-215): as the sequence (O43364 129-215 R185K) above, with K57R counted along it
ALX3 (Homo sapiens, UniProt O95076 139-225, N203Q), sequence (O95076 139-225 N203Q): as the sequence (O95076 139-225 N203S) above, with S65Q counted along it
HOXA2 (Homo sapiens, UniProt O43364 129-215, Y150S), sequence (O43364 129-215 Y150S): as the sequence (O43364 129-215 R185K) above, with Y22S, K57R counted along it
HOXA2 (Homo sapiens, UniProt O43364 129-215, R185T), sequence (O43364 129-215 R185T): as the sequence (O43364 129-215 R185K) above, with K57T counted along it

For the sequence AATTTATA, the binding signal in the assay with PAX4 [1] is 11.2 upbm affinity estimate (log intensity, higher = more binding, comparable within an allelic series); in the assay with PAX4 [2], 11.4 upbm affinity estimate (log intensity, higher = more binding, comparable within an allelic series); with ALX3 [3], 8.61 upbm affinity estimate (log intensity, higher = more binding, comparable within an allelic series); with HOXD13 [4] it was 10.9 upbm affinity estimate (log intensity, higher = more binding, comparable within an allelic series); with PAX4 [5] it was 11.3 upbm affinity estimate (log intensity, higher = more binding, comparable within an allelic series); in the assay with HOXD13 [6], 11.7 upbm affinity estimate (log intensity, higher = more binding, comparable within an allelic series). The binding signal in the assay with PAX4 [7] is 10.6 upbm affinity estimate (log intensity, higher = more binding, comparable within an allelic series); with PAX4 [8] it was 10.8 upbm affinity estimate (log intensity, higher = more binding, comparable within an allelic series); in the assay with HOXD13 [9], 11.6 upbm affinity estimate (log intensity, higher = more binding, comparable within an allelic series); with HOXC9, 11.1 upbm affinity estimate (log intensity, higher = more binding, comparable within an allelic series); in the assay with PAX4 [10] it was 10.7 upbm affinity estimate (log intensity, higher = more binding, comparable within an allelic series); with ALX3 [11], 8.71 upbm affinity estimate (log intensity, higher = more binding, comparable within an allelic series).
Take ATTTAAAA: the binding signal in the assay with PAX4 [1] is 10.7 upbm affinity estimate (log intensity, higher = more binding, comparable within an allelic series); with PAX4 [2] it was 11 upbm affinity estimate (log intensity, higher = more binding, comparable within an allelic series); with PAX4 [5], 10.8 upbm affinity estimate (log intensity, higher = more binding, comparable within an allelic series); with PAX4 [7], 10.3 upbm affinity estimate (log intensity, higher = more binding, comparable within an allelic series).
Consider CCAGGAGC, for which the binding signal with PAX4 [1] is 9.4 upbm affinity estimate (log intensity, higher = more binding, comparable within an allelic series); with PAX4 [2], 9.35 upbm affinity estimate (log intensity, higher = more binding, comparable within an allelic series); with NKX2-6 [12], 9.22 upbm affinity estimate (log intensity, higher = more binding, comparable within an allelic series); with PAX4 [5] it was 9.51 upbm affinity estimate (log intensity, higher = more binding, comparable within an allelic series); with PAX4 [7], 9.26 upbm affinity estimate (log intensity, higher = more binding, comparable within an allelic series); with PAX4 [8], 9.24 upbm affinity estimate (log intensity, higher = more binding, comparable within an allelic series). Further, the binding signal with NKX2-6 [13] is 9.26 upbm affinity estimate (log intensity, higher = more binding, comparable within an allelic series); in the assay with PAX4 [10] it was 9.32 upbm affinity estimate (log intensity, higher = more binding, comparable within an allelic series).
With TAAAGTAA, the binding signal with PAX4 [1] was 10.7 upbm affinity estimate (log intensity, higher = more binding, comparable within an allelic series); in the assay with PAX4 [2], 10.9 upbm affinity estimate (log intensity, higher = more binding, comparable within an allelic series); with PAX4 [5] it was 10.8 upbm affinity estimate (log intensity, higher = more binding, comparable within an allelic series).
On to AAAATCAG, for which the binding signal is 10.5 upbm affinity estimate (log intensity, higher = more binding, comparable within an allelic series) with PAX4 [1]; 10.7 upbm affinity estimate (log intensity, higher = more binding, comparable within an allelic series) in the assay with PAX4 [2]; 10.6 upbm affinity estimate (log intensity, higher = more binding, comparable within an allelic series) with PAX4 [5]; 10.1 upbm affinity estimate (log intensity, higher = more binding, comparable within an allelic series) with PAX4 [7].
As to CATTTAAC, the binding signal is 10.7 upbm affinity estimate (log intensity, higher = more binding, comparable within an allelic series) in the assay with PAX4 [1]; 10.9 upbm affinity estimate (log intensity, higher = more binding, comparable within an allelic series) with PAX4 [2]; 10.8 upbm affinity estimate (log intensity, higher = more binding, comparable within an allelic series) in the assay with PAX4 [5]; 10.2 upbm affinity estimate (log intensity, higher = more binding, comparable within an allelic series) with PAX4 [7].
In the case of CGGAGCCG, the binding signal with PAX4 [1] was 9.19 upbm affinity estimate (log intensity, higher = more binding, comparable within an allelic series); with PAX4 [2], 9.38 upbm affinity estimate (log intensity, higher = more binding, comparable within an allelic series); with HOXA2 [14] it was 7.43 upbm affinity estimate (log intensity, higher = more binding, comparable within an allelic series); with PAX4 [5], 9.24 upbm affinity estimate (log intensity, higher = more binding, comparable within an allelic series); with HOXA2 [15], 10.1 upbm affinity estimate (log intensity, higher = more binding, comparable within an allelic series); in the assay with PAX4 [7] it was 9.03 upbm affinity estimate (log intensity, higher = more binding, comparable within an allelic series). In addition, the binding signal in the assay with PAX4 [8] is 9.04 upbm affinity estimate (log intensity, higher = more binding, comparable within an allelic series); with PAX4 [10], 9.09 upbm affinity estimate (log intensity, higher = more binding, comparable within an allelic series); with HOXA2 [16], 10.4 upbm affinity estimate (log intensity, higher = more binding, comparable within an allelic series); in the assay with HOXA2 [17], 7.23 upbm affinity estimate (log intensity, higher = more binding, comparable within an allelic series).
Turning to CGACAGCG, the binding signal is 9.45 upbm affinity estimate (log intensity, higher = more binding, comparable within an allelic series) in the assay with PAX4 [1]; 9.39 upbm affinity estimate (log intensity, higher = more binding, comparable within an allelic series) with PAX4 [2]; 9.49 upbm affinity estimate (log intensity, higher = more binding, comparable within an allelic series) with NKX2-6 [12]; 9.48 upbm affinity estimate (log intensity, higher = more binding, comparable within an allelic series) with PAX4 [5]; 9.36 upbm affinity estimate (log intensity, higher = more binding, comparable within an allelic series) with PAX4 [7]; 9.33 upbm affinity estimate (log intensity, higher = more binding, comparable within an allelic series) in the assay with PAX4 [8]. The binding signal is 9.32 upbm affinity estimate (log intensity, higher = more binding, comparable within an allelic series) in the assay with NKX2-6 [13] and 9.44 upbm affinity estimate (log intensity, higher = more binding, comparable within an allelic series) in the assay with PAX4 [10].
